ERK EGF inh: inhibitors of EGF-stimulated ERK signaling pathway; HEK293-V1b, EGF-stimulated phospho-ERK AlphaScreen; Potency, µM (doses to about 11.5 µM), most hits filed as inhibitors; 0.41% of 130,000 active; active means well fitted inhibition curve with a large enough effect; further: nearly all actives have a fitted effect of over 55% in size
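Compounds are titrated over HEK293-V1b cells kept overnight in 1% FBS. After 30 min at 37C, EGF (25 nM final) triggers ERK phosphorylation for 5 min, measured by AlphaScreen in lysates.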
A number is an active result; . = inactive; ! = repeats disagree. The sample as a whole holds a higher share of hits than the screen did.

SMILES	ERK EGF inh
Cc1csc2c(N3CCN(C(=O)NC(C)(C)C)CC3)ncnc12	.
O=C(Nc1nc2c(s1)CCCC2)c1ccc(S(=O)(=O)N2CCCc3ccccc32)cc1	.
COc1c(CO)cc(CO)cc(CO)c1=O	.
Nc1nc(-c2ccc(Cl)c(Cl)c2)c(-c2ccncc2)s1	.
C=CC[n+]1ccc2ccccc2c1C	.
CC12CC[C@@H]3c4ccc(OS(=O)(=O)O)cc4CC[C@H]3C1CCC2=O (some centres undefined)	.
Cc1ccc(CN2CCN(C(=O)c3ccco3)CC2)cc1	.
COCCN(CCOC)c1nc(C)nc2c1nc(-c1ccccc1)n2CCN1CCCC1	.
CC(C1CCCC(=O)C1)[N+](=O)[O-] (centres undefined)	.
COC(=O)[C@H](Cc1ccccc1)NC(=O)O[C@@H]1Cc2cc(OC)ccc2O[C@H]1c1cccc(OC)c1	.
O=C1CC2(CCCC2)CC(=O)N1CCNC[C@H]1COc2ccccc2O1	.
Nc1nc2ncc(=O)[nH]c2c(=O)[nH]1	.
CC(=O)Nc1cccc(-c2csc(Nc3ccc(Cl)cn3)n2)c1	28.2µM
Nc1ccc(N)c(C(=O)O)c1	.
CN(C)c1ccc(C(=O)Nc2nc3c(s2)CCCC3)cc1	22.4µM
CCC(C)(C)c1ccc(OCCCC[n+]2cccc(C)c2C)c(C(C)(C)CC)c1	31.6µM
CC1=NN(c2ccccc2)C(=O)/C1=C/c1ccc[nH]1	17.8µM
COCCn1c(=O)c(-c2ccc(Cl)cc2)nc2cnc(Oc3ccccc3)nc21	.
CC[n+]1ccccc1/C=C/c1ccc(N(C)C)cc1	.
Cc1ccccc1Nc1nc(NCc2ccco2)c2ccccc2n1	.
O=C(Nc1ccccc1Cl)Nc1ccccc1Cl	.
C[C@@H]1Cc2ccccc2N1NC(=O)c1ccc(Cl)c(S(N)=O)c1 (some centres undefined)	.
CN(C)c1ccc(/C=C/C(=O)c2cc(Cl)ccc2O)cc1	14.1µM
CCCn1c(C)nc2c(Nc3ccccc3)nc(C)nc21	.
N[C@H](Cn1ccc(=O)n(Cc2ccccc2C(=O)O)c1=O)C(=O)O	.
SMILES	ERK EGF inh
CN1/C(=C\C(=S)NC(=O)c2ccc([N+](=O)[O-])cc2)C(C)(C)c2ccccc21	.
N=C(C[C@@H](O)COc1ccccc1-c1ccccc1)N1CCCCC1	.
O=C1c2c(O)ccc(O)c2C(=O)c2c(NCCNCCO)ccc(NCCNCCO)c21	20µM!
Cc1ccc(-c2nc(NCc3ccco3)c3ccccc3n2)cc1	.
CC(C)(C)c1ccc(OC(=O)c2cccnc2)cc1	.
CCCn1c(-c2ccc(F)cc2)nc2c(NCCCN3CCOCC3)nc(C)nc21	.
NC(=S)N=Nc1c(O)n(Cc2ccccc2)c2ccccc12	.
CSc1ccccc1NC(=O)Nc1ccccc1Cl	.
Cc1ccc(N=c2c([N+](=O)[O-])nn(-c3ccc4c(c3)OCCO4)n2O)c(Cl)c1	.
CC(=O)c1cccc(NC(=O)Nc2csc3c2CCCC3)c1	25.1µM
Cc1nc(N2CCOCC2)c2nc(-c3ccccc3)n(CCCN3CCCCC3C)c2n1 (centres undefined)	.
CCSc1ccc(C(=O)Nc2cccc(C)n2)cc1[N+](=O)[O-]	.
CO/N=C/C=C1/N(C)c2ccccc2C1(C)C	.
COC1=C(Nc2ccccc2OC)C(=O)c2ccccc2C1=O	14µM
C=CCOC(=O)C1(C(NC(=O)OC)c2ccccc2)C(=O)Cc2ccccc21 (centres undefined)	.
COCCn1c(=O)c(CCc2ccccc2)nc2cnc(Oc3cccc(Cl)c3)nc21	.
CCN(CC)CCCCn1c(-c2ccccc2)nc2c(N(CCOC)CCOC)nc(C)nc21	.
Oc1[nH]c2ccccc2c1N=Nc1ccc(F)cc1	.
CNC(=O)C1(CC(C)C)C=CCN1C(=O)c1ccccc1 (centres undefined)	.
Cc1nc(NCc2ccccc2)c2nc(-c3ccccc3)n(CCN3CCCC3)c2n1	.
CC(=O)Nc1ccc(Oc2ccccc2)cc1	.
O=C(CCNC(=O)c1ccccc1Cl)Nc1cc(C(F)(F)F)ccc1Cl	.
CCN(CC)CC(=O)Nc1cccc2c1C(=O)c1ccccc1C2=O	.
Oc1ccccc1Nc1nc(NCc2ccco2)c2ccccc2n1	31.6µM

Screening data: PubChem, National Center for Advancing Translational Sciences (NCATS)
